# Sampled rows, rich in hits. Any-hit rate of the full collection: about 3.4%.
# Mcl1 Noxa PPI: Mcl-1/Noxa interaction inhibition. Q07820. TR-FRET Mcl-1/Noxa peptide binding, 2 h. inhibition, % at 21.7 µM. 1.5% of 220,000 active. AID 1022;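 active = compounds that cut the protein-peptide binding signal by more than 50% relative to plate controls in a single-dose test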;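 also: His-tagged Mcl-1 with rhodamine Noxa BH3 peptide and terbium anti-His antibody; 0% = Mcl-1 plus Noxa peptide wells and 100% = peptide-only wells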
# Target sequence (Q07820 whole entry, looked up): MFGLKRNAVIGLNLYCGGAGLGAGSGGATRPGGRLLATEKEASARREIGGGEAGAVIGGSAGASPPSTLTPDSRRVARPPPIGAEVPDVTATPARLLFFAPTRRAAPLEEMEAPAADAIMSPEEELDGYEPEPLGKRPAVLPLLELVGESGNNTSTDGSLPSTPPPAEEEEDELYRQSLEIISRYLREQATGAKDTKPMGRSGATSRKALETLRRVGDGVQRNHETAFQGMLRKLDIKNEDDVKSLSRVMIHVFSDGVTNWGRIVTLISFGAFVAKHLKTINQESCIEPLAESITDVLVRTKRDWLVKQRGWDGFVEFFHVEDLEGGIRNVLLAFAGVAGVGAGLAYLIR
# Bim-Mcl-1: disrupts Bim peptide binding to human Mcl-1. Bead-based flow cytometry, Bim peptide-Mcl-1 binding. inhibition, % at 10 µM. 0.1% of 190,000 active. AID 1009; in the data active = inhibition above about 40%;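 also: 0% = no compound tracer wells and 100% = peptide blocker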
# NCF1 inh: blocks human p47phox regulatory protein of NADPH oxidases; P14598; 0.53% of 220,000 active; AID 1274; p47phox/p22phox peptide binding, fluorescence polarization, 2 h; inhibition, % at 24.7 µM;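 active = inhibition above about 30%, limit read from the data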;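 also: 0% = p47phox with labelled peptide and 100% = labelled peptide alone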
# 14-3-3 Bad inh: disrupts binding of bovine 14-3-3 zeta to phospho-Bad peptide. inhibition, % at 21.7 µM. AID 781. P63103. TR-FRET 14-3-3zeta/Dy647-pBad peptide displacement, 1 h. 0.71% of 220,000 active;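 active = inhibition above about 70%, limit read from the data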;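 also: 0% = full 14-3-3 plus peptide FRET controls and 100% = background without 14-3-3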
# Target sequence (P63103 whole entry, looked up): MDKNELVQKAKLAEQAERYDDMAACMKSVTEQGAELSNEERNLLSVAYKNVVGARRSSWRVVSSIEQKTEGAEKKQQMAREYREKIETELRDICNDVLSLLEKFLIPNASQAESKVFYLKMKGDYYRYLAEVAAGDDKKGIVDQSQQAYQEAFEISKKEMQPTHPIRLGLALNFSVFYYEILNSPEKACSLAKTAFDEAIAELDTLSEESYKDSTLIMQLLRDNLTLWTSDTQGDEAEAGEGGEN
# m-calpain inh: inhibitors of pig calpain II. inhibition, % at 16 µM. purified calpain II, fluorogenic peptide substrate, 30 min. AID 1236. 0.37% of 220,000 active;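 active = inhibition above about 50%, limit read from the data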
# Mcl1 Bid PPI: disrupts binding of human Mcl-1 to Bid peptide; Q07820; TR-FRET Mcl-1/Bid-Dy647 peptide binding, 1536-well; inhibition, % at 21.7 µM; 0.97% of 220,000 active;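 active = compounds that cut the binding signal by more than half at the single screening dose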;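 also: His-tagged Mcl-1 with europium anti-His antibody binding Bid BH3 peptide; 0% = Mcl-1 plus peptide wells and 100% = peptide-only wells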
# Starred values were filed as active, the others as inactive; nt = no result given; ! = a repeat was not active; [ ] = another dose, or the depositor's remark.
SMILES,Mcl1 Noxa PPI,Bim-Mcl-1,NCF1 inh,14-3-3 Bad inh,m-calpain inh,Mcl1 Bid PPI
CCN1CCCc2cc(CN(CCN3CCOCC3)C(=S)Nc3ccccc3OC)ccc21,60*,-2,-7,-9,15,-61
O=C(CSc1nnc(-c2ccncc2)o1)NCc1ccccc1Cl,1,0,-3,-2,-4,101*
COc1ccc(/C=N/Nc2snc(SC)c2C#N)cc1OC,67*,0,12,22,-108,19
Cc1noc(NS(=O)(=O)c2ccc(N/C=C\C(=O)c3ccc(Br)cc3)cc2)c1C,39,0,-33,3,5,-19
C=CCSc1nc2c(cc1C#N)CCC2,27,0,-8,90*[fluorescence artefact?],10,18
CN(C)S(=O)(=O)c1cc(C(=O)NCC2CCCO2)c(Cl)cc1Cl (stereo unspecified),15,-3,-11,1,0,-4
COC(=O)C1(Cc2ccc(O)cc2)OC(=O)C(O)=C1c1ccc(O)cc1 (stereo unspecified),38,nt,5,7,-26,-111
COc1ccccc1-c1nnc(SCC(=O)NCc2c(C)c(Cl)cc(C(C)C)c2O)o1,-2,-3,6,0,51*,-22
Cc1cccc(Oc2coc3cc(OC(=O)c4cncc(Br)c4)ccc3c2=O)c1,15,-1,87*,1,-262,-6
Cc1nc2ccccc2n1CCC(=O)O,4,6,-2,54,-19,4
Cc1nc(OCC(=O)c2ccc(Cl)cc2)c(C#N)c2c1COC(C)(C)C2,17,2,122*,20,12,5
CCOc1ccc(N2C(=O)C(=O)/C(=C(/O)c3ccccc3)C2c2ccccc2[N+](=O)[O-])cc1 (stereo unspecified),10,nt,-2,-2,-37,-10
FC(F)(F)c1cccc(N2CCN(CC3CC4C=CC3C4)CC2)c1 (stereo unspecified),14,1,-2,83*,16,25
COC(=O)C1=C(C(=O)OC)C(c2cc(Cl)ccc2O)c2sc(=O)[nH]c2S1 (stereo unspecified),79*,5,-15,-16,-2,27
CCOc1ncccc1C(=O)N1CCN(c2cccc(C)c2C)CC1,7,-3,-4,88*,24,-14
COC(=O)c1ccccc1SC(CC(=O)c1ccccc1)c1ccc(F)cc1 (stereo unspecified),-27,nt,-14,2,13,-32
O=C(Nc1ccc2ccccc2c1)C(=O)C1C(=O)Nc2ccccc21 (stereo unspecified),-58,nt,4,-11,51*,-57
NC(=O)CC(NC(=O)Cc1ccc(Br)cc1)c1ccc(NC2CCC2)c([N+](=O)[O-])c1 (stereo unspecified),51*,nt,0,0,-61,-50
COc1ccc(C(=O)N(Cc2ccccc2)Cc2cc3cc4c(cc3[nH]c2=O)OCCO4)cc1,4,0,-4,3,-10,95*
N#CCCN(Cc1cccnc1)C(=S)Nc1ccccc1Cl,4,-1,37*,-2,2,-42
COc1ccccc1NC(=O)C1=C(C)NC(=O)NC1c1cc(C)cs1 (stereo unspecified),18,-6,4,3,3,-6
Cc1nn(-c2ccccc2)c2c1C(c1ccncc1)C(C#N)=C(N)O2 (stereo unspecified),16,0,-4,8,-34,-32
O=C(Cc1csc(-c2ccccc2)n1)NCc1cccs1,6,4,-2,-10,-7,-76
COc1cccc(OC)c1OCCCCCc1c(C)n[nH]c1C,22,0,3,81*,6,29
Cc1ccc(C(=O)N2CCN(CCNC(=O)C(=O)NC(C)C)CC2)cc1,2,-1,7,-3,-21,-29
SMILES,Mcl1 Noxa PPI,Bim-Mcl-1,NCF1 inh,14-3-3 Bad inh,m-calpain inh,Mcl1 Bid PPI
CNCc1ccccc1Sc1cc(O)ccc1O,99*,-2,5,57,10,40
CCN(CC)c1ccc(/C=C2/C(=O)c3ccc(C(=O)O)cc3C2=O)cc1,58*,nt,-242,-11,-2,-92
Cc1cccc(-n2ncc(C#N)c2N)c1,-12,-2,172*,nt,-34,-38
CC(C)Cn1c(S(=O)(=O)O)nc2ccccc21,8,nt,-11,4,2,-33
Cc1ccc(-c2nn(-c3ccccc3)cc2/C=C2\SC(=S)N(CC(=O)O)C2=O)cc1,88*,nt,-32,11,49,36
CCN(CC)S(=O)(=O)c1cccc(NC(=O)c2cc3ccccc3o2)c1,3,0,-24,7,20,-23
O=C(CN1CCN(Cc2ccccc2Cl)C1=O)NCc1ccccn1,-11,nt,6,-4,-5,-36
COc1ccccc1NS(=O)(=O)c1cccc(C(=O)N/N=C/c2ccc3c(c2)OCCO3)c1,4,-1,-1,-5,-47,-2
COc1ccc(Nc2cc(C)c3c(O)cccc3n2)cc1,77*,nt,-4,4,17,-58
Clc1ccc(CNCc2cccs2)c(Cl)c1,3,-4,3,-16,14,-4
O=C1C(Cl)=C(N2CCC(C(=O)O)CC2)C(=O)c2ccccc21,52*,nt,14,2,12,-14
Cc1cccc(-n2cc(C(=O)O)c(=O)cc2C)c1,9,0,-3,-1,-20,7
CCOCCCn1c(C)nc2c(c1=O)c1nc3ccccc3nc1n2CCC1=CCCCC1,12,-3,-20,27,-189,66*
C=CCOc1ccccc1CN1CCCC(CCC(=O)N(C)CCc2ccccn2)C1 (stereo unspecified),24,1,nt,1,0,-4
Cc1cc(C)c(S(=O)(=O)c2ccccc2)c(N2CCOCC2)n1,24,-2,-3,-14,-14,5
Cc1ccccc1OCc1n(CC(=O)OC2CC(C)CCC2C(C)C)c2ccccc2[n+]1C (stereo unspecified),-10,-4,39*!,-12,-29,-2
Cc1ccccc1C(=O)NC(=S)Nc1sc2c(c1C#N)CCCC2,6,-3,8,-3,-104,93*
CC(=O)N(C)c1ccc(NC(=S)Nc2ccccc2)cc1,-13,-1,2,3,-6,-31
COC(=O)C1=C(C(=O)OC)C(c2ccc(OC)c(OC)c2)c2sc(=O)[nH]c2S1 (stereo unspecified),7,2,3,-13,-33,-25
CC(C)OC(=O)CSc1nnc2n1C(C)(C)Cc1ccccc1-2,-6,-2,4,nt,13,-50
O=C(/C=C/c1ccc2c(c1)OCO2)Nc1nc(-c2ccc(F)cc2)cs1,4,-4,-6,5,5,-7
COc1ccc(CNc2oc(COc3ccc(Cl)cc3)nc2C#N)cc1,3,-1,-10,3,54*,-11
CCOc1ccc(C(=O)Nc2ccccc2-c2ccccc2)cc1Cl,-2,-4,2,8,-14,-9
Clc1nc(NCc2cccnc2)nc(N2CCOCC2)n1,21,0,-7,-5,-16,-4
COc1cc(/C=N/NC(=O)c2ccc(CN3c4cccc5cccc(c45)S3(=O)=O)cc2)cc(OC)c1O,72*,0,36*,92*,-207,82*

# Source: PubChem (several laboratories)
